High-throughput results from PubChem.
RORg inh: qHTS for inhibitors of ROR gamma transcriptional activity; actives 5.4% (n = 310,000); Drosophila S2 Gal4-RORgamma UAS-luciferase reporter, 20 h; Potency, µM (doses to about 53.6 µM), hits mostly inhibitors; AID 2551, 2010; Nuclear receptor ROR-gamma (Mus musculus), P51450; further: nearly all actives have a fitted effect of over 60% in size
Target sequence (P51450 whole entry, looked up, the tested form may be a part): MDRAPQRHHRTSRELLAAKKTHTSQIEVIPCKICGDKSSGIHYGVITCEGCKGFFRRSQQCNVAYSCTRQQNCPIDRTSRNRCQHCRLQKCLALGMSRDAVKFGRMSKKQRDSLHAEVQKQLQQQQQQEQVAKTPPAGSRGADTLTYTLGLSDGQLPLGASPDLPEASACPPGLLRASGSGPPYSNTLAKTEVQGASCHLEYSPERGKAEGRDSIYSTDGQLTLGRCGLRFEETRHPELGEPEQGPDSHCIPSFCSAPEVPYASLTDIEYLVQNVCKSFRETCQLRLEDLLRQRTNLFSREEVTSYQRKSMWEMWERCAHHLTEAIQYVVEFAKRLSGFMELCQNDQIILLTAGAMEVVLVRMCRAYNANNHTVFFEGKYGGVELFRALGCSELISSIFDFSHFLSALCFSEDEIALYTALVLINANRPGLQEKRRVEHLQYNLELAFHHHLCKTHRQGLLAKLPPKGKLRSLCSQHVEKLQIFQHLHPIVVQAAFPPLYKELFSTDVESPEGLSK
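A Gal4/UAS one-hybrid system in insect cells: metallothionein-promoter Gal4–ROR gamma fusion plus Photinus luciferase reporter. Copper sulfate 700 uM final, 20 hr ambient incubation, luminescent detection after 10 min with reagent.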
Giardia kill: Small Molecules that selectively kill Giardia lamblia: qHTS. Giardia lamblia trophozoite viability. activity change, % at 7.66 µM, hits read low. actives 0.15% (n = 340,000). AID 540267, 2011; in the data active means activity change below about -80%; inconclusive means between about -30% and that limit;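 further: parasites exposed to compound for two days anaerobically before the ATP read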
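Giardia lamblia trophozoites (100 cells/well) were incubated with compounds for 48 h at 37 deg C under anaerobic conditions. Viability was read as ATP content by one-step luminescence after 15-30 min at room temperature.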
SW480 rerep: A quantitative high throughput screen for small molecules that induce DNA re-replication in SW480 colon adenocarcinoma cells; actives 1.8% (n = 340,000); SW480 DNA re-replication, Hoechst DNA content imaging, 48 h; AID 624297, 2012; Potency, µM (top dose mostly 46.1 µM), hits mostly activators; further: nearly all actives have a fitted effect of over 55% in size
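Cells (250 per well) received 23 nL compound or DMSO by pin tool and were kept 48 hr at 37 C, 5% CO2. Nuclei were then stained with Hoechst for 40 min and scanned for DNA content.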
MCF10A rerep: A quantitative high throughput screen for small molecules that induce DNA re-replication in MCF 10a normal breast cells. MCF 10A DNA re-replication, Hoechst nuclear intensity, 48 h. Potency, µM (doses to about 46.1 µM), hits mostly activators. actives 2.9% (n = 350,000). AID 624296, 2012; further: nearly all actives have a fitted effect of over 50% in size
VP16 counter: VP16 counterscreen qHTS for inhibitors of ROR gamma transcriptional activity. Potency, µM (titrated, usually from 53.6 µM), most hits filed as inhibitors. actives 3.5% (n = 310,000). Drosophila S2 Gal4-VP16 UAS-luciferase, luminescence, 20 h;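 further: Gal4-VP16 expression switched on by copper sulfate through the metallothionein promoter; nearly all actives have a fitted effect of over 50% in size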
BCR signal inh: qHTS Assay to Find Inhibitors of Chronic Active B-Cell Receptor Signaling. ABC-DLBCL IkBa-CBG/CBR reporter, luminescence ratio, 4 h. actives 0.05% (n = 340,000). Potency, µM (highest dose often 46.1 µM), hits mostly inhibitors. AID 493014, 2011; active means well fitted inhibition curve with a large enough effect in the signal ratio, with a control signal flat, not every such curve was filed as active; inconclusive means small, poorly fitted or top-dose-only effect, or effect the other way, or a change in a side signal; the % refers to the signal ratio
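Concentration-response series (up to 46 uM) were applied to TMD8 dual-reporter cells for 4 h at 37C with doxycycline. Green/red ratio, after filter-overlap correction, defined %Activity; red signal alone was normalised to basal cells and zero luminescence.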
A number is an active result; 0 = inactive; ? = inconclusive; - = no result given; [ ] = remark or other dose. The list is not random: actives were taken first. Their share in the collection is about 8.3%. Unless noted, the call rests on the fitted dose curve; in most records, active means well fitted curve in the direction sought with a large enough effect; inconclusive means small, poorly fitted or top-dose-only effect, or another doubt; inactive means no such curve, though single readings can be large; an effect the other way counts as inactive or inconclusive.

SMILES	RORg inh	Giardia kill	SW480 rerep	MCF10A rerep	VP16 counter	BCR signal inh
CCN(CC(=O)Nc1ccc2c(c1)OCO2)Cc1nc2ccccc2c(=O)[nH]1	2.5µM	0	?	0	7.1µM	0
CC1=NN(C(N)=S)C(=O)C1N=Nc1c(C)cc(C)cc1C (stereo not drawn)	0.501µM	0	0	?	1.78µM	0
Cc1cnc(NC(=O)c2c(-c3ccccc3)noc2C)s1	?	0	0	0	?	0
CCCc1ccc(C(C)NC(=S)NCc2ccc(F)cc2)cc1 (stereo not drawn)	0.63µM	0	?	0	3.2µM	?
O=C(O)c1cccc2cccc(-c3c4ccc(=O)c(O)c-4oc4c(O)c(O)ccc34)c12	-	0	0	0	-	-
COc1ccc(CNC(=S)Nc2ccccc2Cl)cc1	18µM	0	?	0	?	0
CC(Oc1ccc(Cl)cc1Cl)c1nc(-c2ccc(NC(=O)c3ccncc3)cc2)no1 (stereo not drawn)	?	0	?	23µM	13µM	0
CCN(CC)C(=O)C(=O)c1cc(C)n(-c2ccc(F)cc2)c1C	0	0	0	0	0	?
O=C(NCCCNC(=O)c1ccccc1)c1ccccc1	-	0	0	?	-	-
CCOC(=O)CN1C(=O)C(O)(CC(=O)c2ccco2)c2ccccc21 (stereo not drawn)	0	0	0	?	0	0
CCN1CCN(C(=S)NCCc2ccccc2)CC1	0	0	0	0	0	0
CCC(C)c1ccc(NC(=O)c2ccco2)cc1 (stereo not drawn)	20µM	?	0	0	7.9µM	?
S=C(NCc1ccccc1)Nc1ccc(Oc2ccccc2)cc1	13µM	0	0	0	14µM	?
O=C1c2ccc([N+](=O)[O-])cc2C(=O)N1c1ccc([N+](=O)[O-])cn1	-	0	0	0	-	-
CN1CCN(C(=O)CCCOc2cc(=O)n(C)c3ccccc23)CC1	?	0	0	0	0	25.9µM
CC(=O)OCC1OC(OCc2cn(C[C@H]3CC[C@H](Cn4cc(COC5OC(COC(C)=O)C(OC(C)=O)C(OC(C)=O)C5OC(C)=O)nn4)O3)nn2)C(OC(C)=O)C(OC(C)=O)C1OC(C)=O (stereo partly drawn)	0	0	0	0	0	0
CC(=O)c1ccc(-n2c(SCC(=O)c3c[nH]c4ccccc34)nc3ccccc3c2=O)cc1	1.4µM	0	0	0	0	0
O=S(=O)(Nc1ccc(-c2nc3cccnc3s2)cc1)c1cc(F)ccc1F	0	0	0	21µM	0	0
CCN(CC)C(=O)Cn1cc(S(=O)(=O)CC(=O)Nc2ccccc2F)c2ccccc21	-	0	0	0	-	-
NC(=O)c1cc2ccccc2o/c1=N\NC(=O)c1ccc(F)cc1	0	0	0	0	0	?
O=[N+]([O-])c1ccc(N/N=C/c2ccc(O)c(O)c2O)c(S(=O)(=O)N2CCOCC2)c1	0	0	0	0	0	0
CCN(CC(=O)Nc1ccc(OC)cc1)C(=O)CCc1nc2ccccc2c(=O)[nH]1	-	0	0	0	-	0
C/C(=N\NC(=S)NC(C)C)c1ccco1	?	0	0	0	4.47µM	?
O=C(Nc1cccc(C(F)(F)F)c1)C(Sc1cccc[n+]1[O-])c1ccccc1 (stereo not drawn)	0	0	0	0	0	0
Cc1cccc(C)c1NC(=O)C1(N2C(=O)CC2c2ccccc2)CCCCC1 (stereo not drawn)	0	0	0	0	0	0
SMILES	RORg inh	Giardia kill	SW480 rerep	MCF10A rerep	VP16 counter	BCR signal inh
Cc1ccc(S(=O)(=O)NNC(=O)c2ccccc2O)cc1	11µM	0	0	?	0	0
OC[C@@H]1CCC[C@@H](n2cnc3c(=S)nc[nH]c32)O1	-	0	-	-	-	-
COc1ccc(S(=O)(=O)N2CCCCC2)cc1NCC(=O)Nc1ccc(C)cc1	0	0	0	?	3.5µM	0
Cc1ccc(NC(=S)Nc2ccc(F)cc2)c(C)c1	11µM	0	0	0	?	0
Cc1ccc(S(=O)(=O)N2CCOCC2)cc1NC(=O)COC(=O)c1ccccc1OCc1c(C)noc1C	0	0	0	0	0	0
O=C(COc1ccccc1)NCc1ccccc1	0	0	0	0	0	?
Cc1ccc2nc(SCC(=O)NCc3ccco3)[nH]c2c1	0	0	0	0	0	?
Cc1cc(NC(=O)c2ccc(S(=O)(=O)N3CCOCC3)cc2)no1	0	0	0	0	0	0
C/C(=N\NC(=O)c1nnn(-c2nonc2N)c1-c1ccc2c(c1)OCO2)c1ccccc1	0	0	?	?	0	0
CC(=O)c1cccc(S(=O)(=O)Nc2c(C)nn(C)c2C)c1	-	0	0	0	-	0
c1ccc2c(c1)CCN(C1=Nc3cccc4cccc1c34)C2	?	0	?	8.2µM	0	0
C/C(=N\NC(=O)c1cccc([N+](=O)[O-])c1)c1ccco1	?	0	0	0	0	0
COCc1cc(C)nc2sc(C(=O)Nc3ccccc3OC)c(N)c12	?	0	21µM	?	0	0
COc1ccc(N2C(=O)CC(C#N)=C2N)cc1	?	?	0	0	0	0
O=C(c1ccc2c(c1)OCO2)N(Cc1cccs1)C1(C(=O)NC2CCCCC2)CCCCC1	0	0	0	?	0	0
Cc1cc(Cl)ccc1NNC(N)=S	?	0	0	0	?	?
COc1ccc(NC(=O)COc2ccc(/C=C/c3cc[n+](C)cc3)cc2OC)cc1	0	0	8.2µM	?	0	0
Cc1ccc(/C=N/NC(=O)c2csc3c2CCCC3)cc1	?	0	?	1.3µM	0	?
CCNC(=S)Nc1ccc(Oc2ccccc2)cc1	-	0	0[9.22 µM]	0	-	-
